High-throughput results (PubChem BioAssay)
This is a sample that favours compounds with a hit; in the whole collection about 3.3% have one here.
HEK293 cAMP cs = counter-screen for TSHR agonists: cAMP increase in parental HEK293 | parental HEK293 CNG cAMP sensor, membrane potential fluorescence | Potency, µM (doses to about 57.1 µM), inactives show at the highest dose activation, actives largely listed as activators | 73,000 compounds, 2.5% hits; further: potency means the concentration at half of the fitted maximal effect; % of control where 0% means no effect; nearly all actives have a fitted effect of over 55% in size
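Parental HEK 293 cells stably expressing a modified CNG channel (no TSHR) report cAMP rise as membrane depolarization. Membrane potential dye with 100 uM RO 20-1724 was loaded for 60 min at room temperature, then compound added for 30 min; fluorescence read at 590 nm.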
YjeE inh = inhibitors of E. coli YjeE (TsaE); P0AF67; purified YjeE enzyme, qHTS inhibition assay; Potency, µM; 71,000 compounds, 0.05% hits
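Purified YjeE (10 uM) with BODIPY Texas Red-labeled ADP probe (2 uM); compounds pin-transferred, 15 min at room temperature. Binding inhibition read as decreased fluorescence polarization; ADP titration as control.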
Hsp90 Hop PPI = changes Hsp90-Hop TPR2A binding signal, up or down; AlphaScreen TPR2A-His6 binding biotin-Hsp90 C-terminal peptide; Potency, µM (highest dose often 57 µM), without a hit: at the top dose activity change, negative = inhibition; 71,000 compounds, 0.44% hits; active means well fitted curve in either direction with a large enough effect; inconclusive means small, poorly fitted or top-dose-only effect, or another doubt; further: potency means the concentration at half of the fitted maximal effect; on the % scale 0 is the no-effect control and ±100 the full control effect
BRCT PPI green = inhibitors of human BRCA1 BRCT-phosphoprotein interaction (green fluorophore); AID 875; 75,000 compounds, 0.05% hits; P38398; BRCA1 BRCT-phosphopeptide binding, green fluorescence polarization; Potency, µM (highest dose often 76.9 µM), for inactives: at the top dose activity change, negative = inhibition, hits mostly inhibitors;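 further: potency means the concentration at half of the fitted maximal effect; plate controls were peptide without protein for full effect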
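Compounds were incubated for 12 min at room temperature with a complex of 100 nM fluorescein-tagged pBACH1 decapeptide and 250 nM His-tagged BRCT protein. Buffer was phosphate pH 7.3 with EDTA, DTT and Tween 20. Disruption of binding lowers the polarization signal.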
TSHR agonist = agonists of human thyroid stimulating hormone receptor; P16473; HEK293-CNG-TSHR cells (CNG channel as cAMP sensor), membrane potential dye, cAMP; Potency, µM (titrated, usually from 57.1 µM), for inactives: top-dose activation, actives largely listed as activators; 73,000 compounds, 0.48% hits; active means well fitted activation curve with a large enough effect in the main read-out, with a control signal flat, not every such curve was filed as active; inconclusive means small, poorly fitted or top-dose-only effect, or a change in a side signal; inactive means no such curve, though single readings can be large or run the other way; % of control where 0% means no effect;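 further: the control signal comes from parental cells without the receptor; potency means the concentration at half of the fitted maximal effect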
Target sequence (P16473 whole entry, looked up): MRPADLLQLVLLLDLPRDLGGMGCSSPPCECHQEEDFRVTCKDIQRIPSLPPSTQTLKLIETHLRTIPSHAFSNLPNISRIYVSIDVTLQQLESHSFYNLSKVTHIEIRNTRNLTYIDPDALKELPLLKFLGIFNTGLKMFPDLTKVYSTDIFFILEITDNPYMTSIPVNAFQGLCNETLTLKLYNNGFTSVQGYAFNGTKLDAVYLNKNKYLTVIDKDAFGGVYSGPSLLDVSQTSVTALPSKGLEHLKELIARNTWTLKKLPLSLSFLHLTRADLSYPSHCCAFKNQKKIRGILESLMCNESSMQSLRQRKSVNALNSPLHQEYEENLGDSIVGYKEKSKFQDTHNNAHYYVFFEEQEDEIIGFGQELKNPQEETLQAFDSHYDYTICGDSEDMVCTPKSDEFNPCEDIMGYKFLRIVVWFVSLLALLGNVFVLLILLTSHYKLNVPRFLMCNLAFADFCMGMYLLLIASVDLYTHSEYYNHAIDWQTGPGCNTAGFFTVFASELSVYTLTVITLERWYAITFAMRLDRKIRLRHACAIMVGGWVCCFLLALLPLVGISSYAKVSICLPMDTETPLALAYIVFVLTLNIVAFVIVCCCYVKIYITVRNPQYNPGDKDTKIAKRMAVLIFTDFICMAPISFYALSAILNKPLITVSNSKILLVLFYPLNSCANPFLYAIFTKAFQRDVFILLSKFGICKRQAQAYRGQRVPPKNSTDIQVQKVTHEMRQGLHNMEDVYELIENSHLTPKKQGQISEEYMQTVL
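cAMP rise detected as CNG-channel membrane depolarization by fluorescent dye (emission 590 nm), 30 min after compound, following 60 min dye loading containing 100 uM RO 20-1724 at room temperature. Cells: TSHR/CNG HEK 293, with parental CNG HEK 293 as control.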
BRCT PPI red = BRCT-phosphoprotein interaction inhibition (red fluorophore). P38398. BRCT-phosphopeptide binding, red fluorescence polarization. Potency, µM (doses to about 76.9 µM), for inactives: top-dose activity change, negative = inhibition, hits mostly inhibitors. 75,000 compounds, 0.03% hits; further: on the % scale 0 is the no-effect control and ±100 the full control effect
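Rhodamine-labelled pBACH1 10-mer (100 nM) bound to BRCT domain (100 nM) at pH 7.3; compounds incubated 12 min room temperature, polarization read. Free peptide defines full inhibition; unlabelled decapeptide titrated as control.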
The depositor's hits bear a star; i = inactive; ? = inconclusive; / = no result given; [ ] = another dose, or the depositor's remark. Unless noted, the call rests on the fitted dose curve; in most records, active means well fitted curve in the direction sought with a large enough effect; inconclusive means small, poorly fitted or top-dose-only effect, or another doubt; inactive means no such curve, though single readings can be large; an effect the other way counts as inactive or inconclusive.

SMILES | HEK293 cAMP cs | YjeE inh | Hsp90 Hop PPI | BRCT PPI green | TSHR agonist | BRCT PPI red
O=c1c(-c2ccccc2)nc2cnc(N3CCOCC3)nc2n1CCc1ccccc1 | 14% | i | 5µM* | -2% | 0% | -1%
CCOC(=O)[C@]1(C(NC(=O)OC)c2ccccc2)CCCC1=O (some centres not stated) | 12%[11.4 µM] | / | / | 0%[15.4 µM] | 16%[11.4 µM] | -1%[15.4 µM]
COC(=O)C1=C(C)NC(C)=C(C(=O)OC)C1c1ccc(N(C)C)cc1 | 5% | i | -7% | -1% | 20µM* | 1%
Cc1ccccc1-c1ccc2ncnc(NCc3cccs3)c2c1 | 4µM* | ? | 2% | -1% | ? | -3%
CCn1c(=S)sc2c(=O)n(-c3ccccc3)c(SC)nc21 | 25µM* | i | -10% | 2% | ? | 0%
CC1CCc2c(sc3ncn4c(SCC(=O)NCc5ccco5)nnc4c23)C1 (configuration not stated) | 25µM* | i | 0% | 4% | ? | -2%
O=C(COc1ccc(Cl)cc1)Nc1nc(-c2cccs2)cs1 | 25µM* | i | 17% | 3% | ? | 0%
O=C(CSc1nnc(-c2cccs2)n1Cc1ccco1)Nc1ccc2c(c1)OCO2 | ? | i | -8% | 2% | ? | -1%
COc1ccc(-c2nc3cnc(N4CCNCC4)nc3n(C3CC3)c2=O)cc1 | ? | i | -2% | -3% | ? | 0%
Cc1cccc(CNc2ncnc3ccc(-c4ccoc4)cc23)c1 | 32µM* | i | -3% | 7% | ? | 2%
CN(C)c1ccc(N=NS(=O)(=O)O)cc1 | 10µM* | i | -2% | 3% | ? | 0%
O=C(Nc1ccccc1)N1CCC2(CC1)CCN(C(=O)c1csnn1)CC2 | 28% | i | -5% | -1% | 4µM* | 1%
Cc1ccc(C2NC(=O)c3c(sc4c3CCN(C)C4)N2)s1 (configuration not stated) | -6% | i | -11% | 23% | -5% | -2%
CCCCCCC#CC1C=CC(Oc2ccc(C=O)cc2)C(CO)O1 (configuration not stated) | 1%[11.4 µM] | / | / | -2%[15.4 µM] | 4%[11.4 µM] | 1%[15.4 µM]
CCC(=O)N1CCN(c2ccccc2NC(=O)COc2cc(C)ccc2C(C)C)CC1 | 16µM* | i | -4% | 2% | ? | -1%
CN(Cc1ccco1)c1nc(-c2ccccc2C(F)(F)F)nc2ccccc12 | 10µM* | i | 11% | -2% | ? | 1%
CC1(C)CC(=O)C2=C(C1)NC(SCC(=O)Nc1ccccc1)=C(C#N)C2c1ccco1 (configuration not stated) | 16µM* | i | 26% | -1% | ? | 0%
O=C1c2ccccc2C(Nc2ccc(F)c(Cl)c2)N1c1ccccn1 (configuration not stated) | 13% | i | -3%[2.3 µM] | 2% | 20µM* | -2%
O=c1cnc2cnc(Nc3ccccc3)nc2n1CCc1ccccc1 | 17% | i | -8% | 5% | 13% | 2%
Cc1cc(N2CCC(C)CC2)n2ncc(-c3ccccc3)c2n1 | 11% | i | ? | -1% | 10% | 0%
O=C(NCc1ccco1)c1sc(=S)n2c1[nH]c(=O)c1ccccc12 | 25µM* | i | -6% | -9% | ? | -6%
COc1ccc(Oc2ncc3nc(-c4cn(C)c5ccccc45)c(=O)n(CCC#N)c3n2)cc1 | 9% | i | 5µM* | -5% | -4% | 0%
Cn1c(O)c(N=N/C(=N/c2ccccn2)c2ccccn2)c2cc(Br)ccc21 | -46% | / | / | -5% | ? | -1%
CC(=O)NCCNc1ccnc(-c2ccccc2C)n1 | 19% | i | -2% | 0% | 6% | 0%
COc1ccc(-c2cn3c(C)c(C(=O)NCCN4CCOCC4)sc3n2)cc1 | 0% | i | -4% | -3% | 5% | 1%
SMILES | HEK293 cAMP cs | YjeE inh | Hsp90 Hop PPI | BRCT PPI green | TSHR agonist | BRCT PPI red
Cc1cc(C)n(-c2nc(SCC(=O)NCC3CCCO3)c3c4c(sc3n2)CCCC4)n1 (configuration not stated) | 25µM* | i | -9% | 1% | ? | 1%
Cc1cc(N2CCCCC2)n2ncc(-c3ccc(Cl)cc3)c2n1 | 3% | i | 25µM* | 0% | 1% | 1%
COc1ccc2c(c1OC)C(Cc1ccccc1)N1CCc3cc4c(cc3C1=C2)OCO4 (configuration not stated) | / | / | / | -5% | / | -4%
CN(C)c1ccc(C(c2nnnn2C(C)(C)C)N2CCc3ccccc3C2)cc1 (configuration not stated) | 16µM* | i | -2% | -2% | ? | 1%
CC(=O)Oc1ccc(C(c2ccc(OC(C)=O)cc2)c2ccccn2)cc1 | 2.5µM* | i | -3% | -1%[3.08 µM] | ? | -1%
COc1cc2c(cc1OC)-c1cc(NC3CCCCCC3)nc(=O)n1CC2 | 19% | i | 0% | 8% | 10µM* | 1%
CCC(C)(C)NC(=O)C(c1cccs1)N(CC1CCCO1)C(=O)Cn1nnc2ccccc21 (configuration not stated) | ? | i | -1% | -1% | ? | 1%
O=C(CN(C(=O)c1cc2c(s1)CCC2)C1CCCC1)NCc1cccs1 | 32µM* | i | -2% | 0% | ? | 1%
O=c1ccc2cc3ccoc3cc2o1 | 2% | i | 1% | 2% | -1% | 0%
Cc1ccccc1-c1nnc(SCC(=O)NC2CCCCC2)o1 | 32µM* | i | -1% | 2% | ? | -1%
